MEKK2 mut-MEK5: signal of MEK5 binding to mutant human MEKK2 PB1 domain | bead flow cytometry, Alexa488-MEK5 binding to MEKK2 mutant | percent response, % at 10 µM | 290,000 compounds, 0.35% hits | AID 1530; in the data active = percent response above about 24%, passing the limit was not always enough
MEKK2wt PB1 HTS: raises or lowers MEK5 binding to wildtype human MEKK2 PB1 domain; 290,000 compounds, 1.1% hits; Q9Y2U5; AID 1531; binding response (% of control), % at 10 µM; bead flow cytometry, Alexa488-MEK5 binding to MEKK2 WT; actives lie on both sides; in the data active = binding response below about 67% or above about 130%
GRK2 aptamer HTS: inhibitors of human GRK2 displacing RNA aptamer; AID 488847; bead flow cytometry, FAM-aptamer displacement from GRK2; P25098; 330,000 compounds, 0.59% hits; inhibition of aptamer binding, % at 10 µM;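 active = inhibition of aptamer binding above 40%, roughly 3 SD of noise, on plates passing a quality check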;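 note: median bead fluorescence of bound FAM aptamer so fluorescent compounds give negative values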
MEKK3 PB1 HTS: modulators (inhibitors or enhancers) of MEK5 binding to human MEKK3 PB1 domain; Q99759; bead-based flow cytometry, Alexa488-MEK5 binding to MEKK3; actives lie on both sides; 0 = blocked by unlabeled MEK5, 100 = vehicle; binding response (% of control), % at 10 µM; 290,000 compounds, 1.4% hits; AID 1529;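 active = binding response more than 3 SD above or below the average of its plate-row segment, actives on both sides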;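 note: Alexa488 bead fluorescence after subtracting the streptavidin-only scavenger bead signal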
Target sequence (Q99759 whole entry, looked up, the tested form may be a part): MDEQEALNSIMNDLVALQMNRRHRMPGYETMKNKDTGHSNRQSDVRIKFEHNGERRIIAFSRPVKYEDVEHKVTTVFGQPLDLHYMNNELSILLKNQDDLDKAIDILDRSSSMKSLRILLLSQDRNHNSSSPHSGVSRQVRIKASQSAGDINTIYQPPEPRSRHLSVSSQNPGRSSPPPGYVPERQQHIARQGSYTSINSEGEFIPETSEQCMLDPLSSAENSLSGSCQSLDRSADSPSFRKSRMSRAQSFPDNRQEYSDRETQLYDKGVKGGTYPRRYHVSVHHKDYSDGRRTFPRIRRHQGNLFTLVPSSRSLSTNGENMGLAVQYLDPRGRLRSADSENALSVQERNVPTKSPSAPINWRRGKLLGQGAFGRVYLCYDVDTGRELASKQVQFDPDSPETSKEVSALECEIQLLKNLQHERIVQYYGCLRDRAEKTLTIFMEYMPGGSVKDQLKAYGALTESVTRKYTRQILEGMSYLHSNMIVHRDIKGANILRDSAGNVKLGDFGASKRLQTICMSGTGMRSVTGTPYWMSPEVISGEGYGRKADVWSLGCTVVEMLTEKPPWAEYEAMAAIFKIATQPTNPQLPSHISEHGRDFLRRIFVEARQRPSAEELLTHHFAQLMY
MEKK2wt confirm: raises or lowers MEK5 binding to wildtype human MEKK2, retest. shares compounds with MEKK3 PB1 HTS. bead flow cytometry, Alexa488-MEK5 binding to MEKK2 WT; actives lie on both sides. binding response (% of control), % at 10 µM. 5,900 compounds, 2.4% hits. AID 1892; in the data active = binding response below about 16% or above about 210%; inactive = in between
MEKK2mut-MEK5: signal of MEK5 binding to mutant human MEKK2, retest. percent response, % at 10 µM. 5,900 compounds, 2% hits. bead flow cytometry, Alexa488-MEK5 binding to MEKK2 mutant. shares compounds with MEKK3 PB1 HTS. AID 1893; in the data active = percent response mostly above about 71%, no sharp cut-off; inactive = mostly below about 38%;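 note: higher means compound restores mutant binding toward wildtype level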
MEKK3 confirm: MEKK3-MEK5 PB1 inhibition, single concentration confirmation. shares compounds with MEKK3 PB1 HTS. 5,900 compounds, 1.8% hits. binding response (% of control), % at 10 µM. bead flow cytometry, Alexa488-MEK5 binding to MEKK3; active compounds read low;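 active = binding response below 72% of control, or above a set upper limit, though filed actives all read lower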;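 note: lower values mean stronger disruption of MEK5 binding to MEKK3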
Numbers stand for hits; - = inactive; . = not tested or not shown; [ ] = another dose, or the depositor's remark. This is a sample that favours compounds with a hit; in the whole collection about 2.5% have one here.

SMILES	MEKK2 mut-MEK5	MEKK2wt PB1 HTS	GRK2 aptamer HTS	MEKK3 PB1 HTS	MEKK2wt confirm	MEKK2mut-MEK5	MEKK3 confirm
COc1ccc(/C=N/Nc2nncc3ccccc23)c(OC)c1	-	-	-	-	.	.	.
COc1ccc(/C=N/NC(=O)CSc2n[nH]c(=O)[nH]c2=O)cc1	-	-	-	74[inhibitor]	-	-	-
COC(=O)c1cc(CNC(=O)c2cccc(Cl)c2)ccc1OC	-	-	-	-	.	.	.
Cc1cccc(NC(=O)N2CCC(NC(=O)c3ccccc3C)CC2)c1	-	2.0[inhibitor]	-	2.0[inhibitor]	-	-	-
CCOc1ccc(S(=O)(=O)Oc2ccc3ccccc3c2)cc1	-	-	-	148	-	-	-
CS(=O)(=O)N1CCC(C(=O)NCCC2=CCCCC2)CC1	-	-	-	-	.	.	.
COCCCNC(=O)c1ccc(CS(=O)(=O)c2ccccc2OC)o1	-	-	-	-	.	.	.
CC(=O)c1c(C)[nH]c(C(=O)OCc2cc(-c3ccco3)on2)c1C	.	.	-	.	.	.	.
O=C(NCc1ccc(Cl)cc1)c1nccnc1CO	-	-	-	-	.	.	.
O=C(Nc1ccccc1N1CCCCC1)C1=COCCO1	.	.	-	.	.	.	.
CCN(CC)S(=O)(=O)c1cc(NC(=O)CCn2[nH]c(=O)ccc2=O)ccc1C	.	.	-	.	.	.	.
COc1cc(C(=S)N2CCOCC2)cc(OC)c1OC(=O)c1ccc(C)cc1	-	-	-	-	.	.	.
Cc1cc(Cl)ccc1OCC(=O)NCCC(=O)O	-	-	-	-	.	.	.
CC(=O)Nc1ccc(NC(=S)NC(=O)/C=C/c2ccco2)cc1	-	16[inhibitor]	-	40[inhibitor]	-	-	-
Cc1cc(OCCOCCNCc2ccccc2)ccc1C(C)C	-	134.0	-	-	-	-	-
COc1cc(OC)c2c(-c3ccccc3)cc(=O)oc2c1C(CCN1CCCC(C)C1)c1ccc(N(C)C)cc1 (stereo not drawn)	41	222	-	-	-	-	-
CC(C)(C)c1cc(C(=O)O)nn1-c1ccccc1	-	3.0[inhibitor]	-	2.0[inhibitor]	-	-	-
CCOC(=O)/C(=C/c1c2ccccc2cc2ccccc12)NC(=O)c1ccccc1	-	-	-	-	.	.	.
CCc1ccc(C(C(=O)NCCOC)N(C(=O)Cn2nnc3ccccc32)c2cccnc2)cc1 (stereo not drawn)	-	2.0[inhibitor]	-	2.0[inhibitor]	-	-	-
COc1ccc(/C=C/c2cc(C(F)(F)F)on2)cc1	-	-	-	50[inhibitor]	-	-	-
O=C(O)CC1(CC(=O)NCc2ccc(C(F)(F)F)cc2)CCCCC1	-	-	-	128	-	-	-
Cc1cc(C(=O)N2CCCC2)n[nH]1	-	-	.	-	.	.	.
Cc1ccc(S(=O)(=O)N(C)C)cc1NC(=O)CCNC(=O)c1ccccc1Cl	-	-	-	-	.	.	.
OC(COc1cccc2ccccc12)CN1CCN(c2cccc(Cl)c2)CC1 (stereo not drawn)	-	-	-	-	.	.	.
CC(C)CCOc1cccc(OCC(=O)O)c1	-	-	.	183	-	-	-
SMILES	MEKK2 mut-MEK5	MEKK2wt PB1 HTS	GRK2 aptamer HTS	MEKK3 PB1 HTS	MEKK2wt confirm	MEKK2mut-MEK5	MEKK3 confirm
COc1ccc(-c2csc(NC(=O)COC(=O)c3ccco3)n2)cc1	-	-	-	138	-	-	-
Cn1cc(/C=N\NC(=O)C2COc3ccccc3O2)c2ccccc21 (stereo not drawn)	-	-	-	-	.	.	.
Cc1ccc(OCC(O)Cn2c(=N)n(CCN3CCCCC3)c3ccccc32)cc1 (stereo not drawn)	-	145	-	-	-	-	-
NS(=O)(=O)c1ccc(CCNC(=O)CSc2ccc(Cl)cc2Cl)cc1	-	43[inhibitor]	-	40[inhibitor]	-	-	-
O=C(CC(Nc1ccccc1Cl)C(=O)O)c1ccccc1 (stereo not drawn)	-	-	-	130	-	-	-
CCc1c(OC(C)=O)c2ccccc2n(C)c1=O	-	-	-	-	.	.	.
Oc1nc(Nc2ccc(Cl)cc2Cl)sc1/C=C1\C=Nc2ccccc21	-	-	-	-	.	.	.

High-throughput results from PubChem.
